Screening data from PubChem BioAssay.
These entries were drawn from the full list.
aSyn 5UTR act – Activators working through SNCA 5'UTR binding (MLPCN); hit rate 7.1% among 300,000; activity score, % (tested at 7.5 µM), hits read low; alpha-synuclein 5'UTR reporter, activators screen; in the data active = activity score below about -60%
An asterisk follows results filed as active.

SMILES	aSyn 5UTR act
COc1ccc(-c2cc(C(=O)Nc3cc(Cl)ccc3O)no2)cc1	-156*
CC(C)(C)NC(=O)N1CCN(c2nc3ccc(Cl)cc3s2)CC1	-156*
CCC1CCCCN1C(=O)c1cc(-c2ccc(Cl)c(Cl)c2)on1 (stereo not given)	-94*
Cc1nn(-c2ccccc2Cl)c(Cl)c1/C=N/Nc1cccc(C(=O)O)c1	103
CCOC(=O)c1cnc(-c2ccccc2)nc1N	-148*
COc1ccc2[nH]c(=O)c(CNc3ccccc3C)cc2c1	-94*
O=C(N/N=C/c1ccc2c(c1)OCO2)c1ccc2c(c1)OCCO2	-136*
O=C(NC12CC3CC(CC(C3)C1)C2)c1ccc(-c2ccc(Cl)cc2)o1	-251*
O=C(Nc1ccc2c(c1)OCO2)Nc1ccc(F)cc1F	-138*
CCOc1ccc(C2CC(c3ccc(CC)cc3)Nc3nc(N)nn32)cc1 (stereo not given)	-65*
CCC(C)NC(=O)Cn1c(COc2ccc(Cl)cc2Cl)nc2ccccc21 (stereo not given)	-122*
S=C(Nc1ccc(Br)cc1)NC1CCCCC1	-119*
CC1CCOC(c2coc3ccccc3c2=O)O1 (stereo not given)	-113*
O=C(c1ccco1)N1CCN(c2ncnc3c2cnn3-c2ccccc2)CC1	-94*
Cc1ccc(CN=c2c([N+](=O)[O-])nn(-c3ccc(Cl)cc3)n2O)cc1	-69*
Nc1ccc2nc(-c3ccc(N)c(Cl)c3)[nH]c2c1	-115*
CSc1ccccc1OCc1cc(C(=O)N[C@H]2CCCCNC2=O)no1	-83*
COc1ccccc1NC(=S)NNC(=O)c1ccccc1	-101*
O=C(Nc1ccc(-c2cn3c(n2)SCC3)cc1)c1ccco1	-170*
Cc1cc(NC(=O)c2cc3cccc([N+](=O)[O-])c3[nH]2)ccc1F	-93*
Cc1ccc(NC(=S)N2CCCCCC2)cc1	-94*
COC(=O)c1ccc(COC(=O)c2ccc(SC)cc2OC)cc1	-115*
CCc1ccc(Nc2ncc3c(n2)CC(C)CC3=O)cc1 (stereo not given)	-135*
CC(SC1=NCCS1)C(=O)Nc1nnc(-c2ccc(Cl)cc2)s1 (stereo not given)	-63*
Cc1ccc(Cn2cccc(-c3nc4ccccc4s3)c2=O)cc1	-194*
SMILES	aSyn 5UTR act
Nc1ccccc1NC(=O)c1ccccc1	-154*
COc1ccc(OCc2cccc(C(=O)Nc3ccc(CN4CCCCC4)cc3)c2)cc1	-112*
Cc1cccc(Nc2nc(-c3ccc(O)c(O)c3)cs2)n1	-224*
COc1ccc(/C(N)=N/OC(=O)Cc2cccs2)cc1	-129*
O=C(NC(=S)NNC(=O)c1ccccc1O)c1ccco1	-99*
COc1cc(OC)cc(-c2nc(-c3cccs3)no2)c1	-139*
CC(C)(C)n1cnc2cc(NC(=O)c3ccc(Cl)cc3)ccc21	-138*
COc1ccc2sc(NC(C)=O)nc2c1	-119*
CC(C)CN(C(=O)c1ccc(=O)n(C)n1)c1nc2ccccc2s1	-109*
O=C(Nc1cccc(Cl)c1)c1cnc[nH]1	-87*
CCc1ccc(C2=NN(C(C)=O)C(c3ccco3)C2)cc1 (stereo not given)	-202*
O=C(NC1CCCCC1)C(c1cccnc1)N(C(=O)CCl)c1ccc(F)cc1 (stereo not given)	-94*
Cc1nnc(NC(=O)c2ccc(Br)cc2)s1	-96*
C=CC[C@]12CC=CC(=O)[C@@]1(O)O[C@H](c1ccc(OC)c(OC)c1)[C@H]2C	-94*
C/C(=N\Nc1ccccc1[N+](=O)[O-])c1ccc(N2CCOCC2)cc1	-82*
O=C(O)c1nc2ccccc2nc1C(=O)O	-166*
O=C(O)c1ccc(/C=N/Nc2ncc(Cl)cc2Cl)cc1	-72*
C[C@H](NC(=O)[C@@H]1Cc2ccccc2CN1)C(=O)Nc1ccc2c(c1)OCCO2	-65*
O=C(NCc1ccccn1)c1ccc(-c2ccccc2)cc1	-107*
CC(/C=N/Nc1nnc(C)c(=O)[nH]1)=C\c1ccccc1	-97*
O=C1C(Cl)=C(Nc2ccccc2)C(=O)c2ccccc21	-190*
O=[N+]([O-])c1cc(Cl)cc(/C=N\Nc2ccccn2)c1O	90
Cc1cc(C)c(NC(=O)Nc2ccc3c(c2)OCO3)c(C)c1	-71*
COc1cc(/C=N/Nc2ccc(F)cc2F)cc(OC)c1O	-63*
COc1ccc(CCOC(=O)c2ccc(N)c([N+](=O)[O-])c2)cc1	-73*
SMILES	aSyn 5UTR act
BrC(=C\c1ccccc1)/C=N/Nc1nc2ccccc2[nH]1	-158*
Cn1cc(CNC(=O)c2ccc3nc(Cc4ccccc4F)oc3c2)cn1	-84*
CN1CCSc2ccc(C(=O)Nc3ccc(Cl)cc3)cc21	-215*
CCCC(O)(CCC)C(=O)NN(C(=O)CCl)c1ccccc1	-69*
COc1ccc(/C=C2\CC/C(=C\c3ccc(OC)c(OC)c3)C2=O)cc1OC	-74*
Cc1cc(C)c(C#N)c(SCC(=O)Nc2ccccc2C(N)=O)n1	-64*
O=C(c1ccc(-c2cccc(C(F)(F)F)c2)o1)N1CCOCC1	-71*
Nc1c(C(=O)c2cccs2)oc2ccccc12	-99*
Cc1[nH]nc(Nc2ccc(Br)cc2)c1[N+](=O)[O-]	-164*
Cc1cc2ncn(C(=O)N3CCC(C)CC3)c2cc1C	-67*
CCOC(=O)c1c(N/N=C/c2ccncc2)n[nH]c1C	-81*
O=C(N[C@@H](Cc1c[nH]c2ccccc12)C(=O)NC1CC1)c1ccccc1Cl	-160*
Cc1ccc(/C=C2\SC(=S)N(CCC(=O)N3CCOCC3)C2=O)cc1	-64*
S=c1[nH]c(-c2ccccc2)cn1/N=C/c1ccccc1Br	-83*
COc1ccc(C)cc1NC(=O)c1cc2c(s1)CCC2	-143*
COc1ccc(-c2ccc(-c3nnn(CC(=O)N4CCOCC4)n3)cc2)cc1	-166*
COC(=O)c1cc(=O)n(Cc2ccc3c(c2)OCO3)c(=Nc2ccc(F)c(Cl)c2)s1	-66*
O=C(CCl)N(c1ccccc1)C1CCCCC1	110
CC(NC(=O)CCc1nnc(Cc2cccc(C(F)(F)F)c2)o1)C1CC1 (stereo not given)	-77*
c1ccc(-n2ncc3c2ncn2nc(-c4ccco4)nc32)cc1	-131*
COc1ccc2nc(SCc3ccccc3C)nc(C)c2c1	-107*
COc1ccccc1OCC(=O)Nc1cccc(-c2nnc(-c3ccco3)o2)c1	-87*
Cc1ccc2nc(Nc3nc(CSc4nc5ccccc5s4)cc(=O)[nH]3)nc(C)c2c1	61
COc1ccc(NC(=O)NCCC2=CCCCC2)cc1	-131*
Cc1cc(C)nc(NC(=O)c2cc(-c3ccc(C)s3)nc3ccccc23)c1	-62*
SMILES	aSyn 5UTR act
COc1cccc(-c2cc(C(=O)NCc3cccs3)no2)c1	-156*
CC(=O)c1c(C)[nH]c(C(=O)Nc2ccc(C)c(C)c2)c1C	-88*
Cc1cc(/C=C2/C(=O)NN(c3ccccc3)C2=O)c(C)n1-c1ccc(O)cc1	-138*
COCC(=O)Nc1cc(C(=O)Nc2ccccc2)ccc1Cl	-79*
COc1ccc(NC(=O)Nc2nc3ccccc3s2)cc1	-150*
CCOC(=O)C(CC)/C(C)=N\NC(=O)c1ccccc1O (stereo not given)	93
CC1CCN(Cc2c(C(=O)N/N=C/c3ccc(C(C)(C)C)cc3)nnn2-c2nonc2N)CC1	64
NNC(=O)c1oc2nc(-c3ccco3)cc(-c3ccco3)c2c1N	-62*
CCCc1cc(C(=O)NCC(C)C)no1	-106*
Cc1ccc(Nc2nc(CSc3nnc(-c4ccccc4)n3C)cs2)cc1	-68*
CN1CCN(/C=N/c2sc3c(c2C#N)CCCCC3)CC1	-147*
CC(C)COCc1ccc(O)c2ncccc12	96
Cc1ccc(C(=O)Nc2ccccc2C(=O)Nc2ccccn2)cc1Cl	-70*
O=C(Nc1nc2ccccc2s1)c1ccc(N2CCCCC2)c([N+](=O)[O-])c1	-67*
O=[N+]([O-])c1ccc(N/N=C/c2sc(N3CCOCC3)nc2-c2ccccc2)c(S(=O)(=O)Nc2ccc(Cl)cc2)c1	76
COC(=O)c1ccc(COC(=O)c2nn(C)c(=O)c3ccccc23)cc1	-64*
CCCCOC(=O)Nc1ccc2c(C)cc(=O)oc2c1	-145*
Cc1cc(O)c(NC(=O)c2cc([N+](=O)[O-])ccc2Cl)cc1C	-106*
